Test [1] concerns the target rat Constitutive Nitric Oxide Synthase (CNOS), Nos1 (gene 24598) (UniProt P29476). The experiment in a line: NVS_ENZ_rCNOS: NovaScreen (NVS) Enzymatic Assay for rat Constitutive Nitric Oxide Synthase (CNOS) (AID 2283236). The gist of the method: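 Single 25 uM duplicate screen, then concentration series to 50 uM for chemicals meeting threshold. Rat brain membrane-derived CNOS activity detected radiometrically by filtration and scintillation counting, 1 h after compound addition; DMSO as baseline.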

Test [2] deals with sheep Cyclooxygenase-1 (Cox1), PTGS1 (gene 443551) (UniProt P05979). Kind of test: NVS_ENZ_oCOX1: NovaScreen (NVS) Enzymatic Assay for sheep Cyclooxygenase-1 (Cox1) (AID 2283239).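 Further: actives reduce cyclooxygenase activity so potencies are for inhibitors.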 The gist of the method:
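COX1 from ovine seminal vesicles, activity read colorimetrically about 0.66 h after dosing. Primary screen in duplicate at 25 uM; actives retested in concentration series; loss of signal fitted versus DMSO.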

Test [3] concerns the target Adenosine receptor A1 (Bos taurus) (UniProt P28190). The experiment in a line: NVS_GPCR_bAdoR_NonSelective: NovaScreen (NVS) G Protein-Coupled Receptor Assay for bovine Adenosine Receptor (AdoR), Non-selective Binding (AID 2283244). The gist of the method: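 Cell-free binding with membranes from bovine striatum: radioligand displaced by test chemical, read after 1 h by filtration and scintillation. Single-point 25 uM duplicate primary, 50 uM top concentration in follow-up curves, DMSO baseline.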

Test [4] deals with bovine Histamine 1 Receptor (H1), gene 281231. Kind of test: NVS_GPCR_bH1: NovaScreen (NVS) G Protein-Coupled Receptor Assay for bovine Histamine 1 Receptor (H1) (AID 2283246). An outline of the steps: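 Hits from a 25 uM duplicate primary screen were retested in concentration series (top 50 uM); binding measured as scintillation-counted displacement of radioligand from bovine cerebellar membranes after 1 h, normalised to DMSO.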

Test [5] addresses human Adenosine A1 Receptor (AdoRA1), ADORA1 (gene 134) (UniProt P30542). Kind of test: NVS_GPCR_hAdoRA1: NovaScreen (NVS) G Protein-Coupled Receptor Assay for human Adenosine A1 Receptor (AdoRA1) (AID 2283254). The gist of the method: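 Hum. cortical membranes + radioligand, cmpd 1 h; filtration, scintillation count. Readout = decrease vs DMSO. Primary 25 uM dup; hits → conc. series.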

Test [6] concerns the target sheep Cyclooxygenase-2 (Cox2), PTGS2 (gene 443460) (UniProt P79208). Kind of test: NVS_ENZ_oCOX2: NovaScreen (NVS) Enzymatic Assay for sheep Cyclooxygenase-2 (Cox2) (AID 2283231). An outline of the steps: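 Ovine placental enzyme, cell-free; chemical added, 0.66 h, absorbance (colorimetric). Screen 25 uM in duplicate; ≥threshold hits titrated, top 50 uM. Inhibition = signal loss vs DMSO.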

Test [7] concerns bovine Angiotensin II Receptor Type 2 (AT2), gene 407157. The experiment in a line: NVS_GPCR_bAT2: NovaScreen (NVS) G Protein-Coupled Receptor Assay for bovine Angiotensin II Receptor Type 2 (AT2) (AID 2283240). The gist of the method: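 Radioligand displacement on bovine cerebellar membranes, 1 hour incubation, filter-based scintillation counting; loss of signal vs DMSO. Duplicate single-point screen at 25 uM, then concentration-response to 50 uM maximum.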

For test [8], the system named is guinea pig Leukotriene B4 Receptor (LTB4), gene 100379538. Kind of test: NVS_GPCR_gLTB4: NovaScreen (NVS) G Protein-Coupled Receptor Assay for guinea pig Leukotriene B4 Receptor (LTB4) (AID 2283247). An outline of the steps:
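Membranes from guinea pig spleen incubated 2 h with radioligand and compound; bound counts measured by filtration and scintillation. Screened first at 25 uM in duplicate, then actives titrated to a 50 uM top concentration relative to DMSO.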

For test [9], the target named is guinea pig Leukotriene D4 Receptor (LTD4), CYSLTR1 (gene 100135514) (UniProt Q2NNR5). Kind of test: NVS_GPCR_gLTD4: NovaScreen (NVS) G Protein-Coupled Receptor Assay for guinea pig Leukotriene D4 Receptor (LTD4) (AID 2283248). An outline of the steps:
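Guinea pig lung membrane preparation; bound radioligand measured by filter scintillation after 1 h, loss of signal versus DMSO marking displacement. Compounds tested at 25 uM in duplicate, hits retested to max 50 uM.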

Test [10] deals with human Serotonin, 5-Hydroxytryptamine Receptor 2A (5HT2A), HTR2A (gene 3356) (UniProt P28223). Kind of test: NVS_GPCR_h5HT2A: NovaScreen (NVS) G Protein-Coupled Receptor Assay for human Serotonin, 5-Hydroxytryptamine Receptor 2A (5HT2A) (AID 2283249). The gist of the method: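 Radioligand displacement on human cortex tissue extract, counted by filtration and scintillation 1.5 h post-dosing. Initial single-concentration screen at 25 uM in duplicate, concentration series in follow-up; DMSO as baseline.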
human Serotonin, 5-Hydroxytryptamine Receptor 2A (5HT2A), HTR2A (gene 3356), sequence (P28223 whole entry, looked up): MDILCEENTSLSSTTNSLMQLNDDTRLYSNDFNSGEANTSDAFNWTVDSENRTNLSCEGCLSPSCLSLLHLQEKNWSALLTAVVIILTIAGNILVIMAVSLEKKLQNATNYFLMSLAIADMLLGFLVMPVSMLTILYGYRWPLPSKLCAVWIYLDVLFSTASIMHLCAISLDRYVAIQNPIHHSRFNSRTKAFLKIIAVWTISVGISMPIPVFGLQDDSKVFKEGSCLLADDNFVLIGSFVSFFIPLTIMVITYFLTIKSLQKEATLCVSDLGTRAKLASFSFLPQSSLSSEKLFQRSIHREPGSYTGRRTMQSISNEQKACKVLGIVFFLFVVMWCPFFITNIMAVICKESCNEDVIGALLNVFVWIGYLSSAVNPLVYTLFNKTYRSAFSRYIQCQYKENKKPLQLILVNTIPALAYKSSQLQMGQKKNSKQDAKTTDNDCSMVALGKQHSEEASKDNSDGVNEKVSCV

Test [11] deals with guinea pig Muscarinic, Peripheral (Mperiperal) Receptor, Non-selective Binding, gene 100379235. The experiment in a line: NVS_GPCR_gMPeripheral_NonSelective: NovaScreen (NVS) G Protein-Coupled Receptor Assay for guinea pig Muscarinic, Peripheral (Mperiperal) Receptor, Non-selective Binding (AID 2283250). An outline of the steps:
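Screened in duplicate at 25 uM, hits retested in concentration series to 50 uM max, using bladder membrane radioligand displacement from guinea pig. Filtration and scintillation counting 1 h post-dose, fitted relative to DMSO.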

Test [12] addresses human Serotonin, 5-Hydroxytryptamine Receptor 5A (5HT5A), HTR5A (gene 3361) (UniProt P47898). The experiment in a line: NVS_GPCR_h5HT5A: NovaScreen (NVS) G Protein-Coupled Receptor Assay for human Serotonin, 5-Hydroxytryptamine Receptor 5A (5HT5A) (AID 2283251). The gist of the method: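 Membranes from HEK293 cells, radioligand binding read by filtration and scintillation after 1 h. Single-concentration duplicate testing at 25 uM, then concentration-response for actives; positive-direction fitting relative to DMSO.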

For test [13], the target named is human Serotonin, 5-Hydroxytryptamine Receptor 6 (5HT6), HTR6 (gene 3362) (UniProt P50406). Kind of test: NVS_GPCR_h5HT6: NovaScreen (NVS) G Protein-Coupled Receptor Assay for human Serotonin, 5-Hydroxytryptamine Receptor 6 (5HT6) (AID 2283253). An outline of the steps:
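Filter scintillation counting of radioligand displacement from HEK293-expressed 5HT6, 1 hour post-dose, with loss of signal relative to DMSO. Single 25 uM duplicates first, with concentration series for confirmation.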

In test [14] the target is human Serotonin, 5-Hydroxytryptamine Receptor 7 (5HT7), HTR7 (gene 3363) (UniProt P34969). The experiment in a line: NVS_GPCR_h5HT7: NovaScreen (NVS) G Protein-Coupled Receptor Assay for human Serotonin, 5-Hydroxytryptamine Receptor 7 (5HT7) (AID 2283255).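 Further: hits reduce specific radioligand binding relative to DMSO.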 An outline of the steps: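 Filter-bound radioactivity counted after 1 h, with loss of specific radioligand binding fitted against DMSO. Membrane protein came from CHO cells expressing human 5HT7. Chemicals were tested first at 25 uM in duplicate, then in concentration series if active.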
human Serotonin, 5-Hydroxytryptamine Receptor 7 (5HT7), HTR7 (gene 3363), sequence (P34969 whole entry, looked up): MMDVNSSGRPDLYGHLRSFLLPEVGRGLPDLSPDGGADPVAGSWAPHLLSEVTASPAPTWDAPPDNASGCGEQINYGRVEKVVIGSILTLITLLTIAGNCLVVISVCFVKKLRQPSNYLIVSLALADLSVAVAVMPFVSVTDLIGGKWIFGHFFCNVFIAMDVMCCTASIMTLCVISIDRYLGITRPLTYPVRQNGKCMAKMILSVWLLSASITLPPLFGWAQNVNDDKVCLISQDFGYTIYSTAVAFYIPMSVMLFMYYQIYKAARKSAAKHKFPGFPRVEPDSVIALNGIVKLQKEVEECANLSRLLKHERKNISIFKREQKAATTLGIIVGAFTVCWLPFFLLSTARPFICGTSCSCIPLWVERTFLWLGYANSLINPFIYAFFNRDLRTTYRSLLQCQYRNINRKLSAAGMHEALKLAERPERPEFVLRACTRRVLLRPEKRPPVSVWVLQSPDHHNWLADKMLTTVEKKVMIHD

In test [15] the target is human Adenosine A2a Receptor (AdoRA2a), ADORA2A (gene 135) (UniProt P29274). Kind of test: NVS_GPCR_hAdoRA2a: NovaScreen (NVS) G Protein-Coupled Receptor Assay for human Adenosine A2a Receptor (AdoRA2a) (AID 2283256). The gist of the method: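 Compounds screened in duplicate at 25 uM, with actives followed up in concentration series, for displacement of a radioligand from HEK293-derived receptor protein. Bound counts read by filter scintillation at 1.5 hours, DMSO as baseline.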
human Adenosine A2a Receptor (AdoRA2a), ADORA2A (gene 135), sequence (P29274 whole entry, looked up): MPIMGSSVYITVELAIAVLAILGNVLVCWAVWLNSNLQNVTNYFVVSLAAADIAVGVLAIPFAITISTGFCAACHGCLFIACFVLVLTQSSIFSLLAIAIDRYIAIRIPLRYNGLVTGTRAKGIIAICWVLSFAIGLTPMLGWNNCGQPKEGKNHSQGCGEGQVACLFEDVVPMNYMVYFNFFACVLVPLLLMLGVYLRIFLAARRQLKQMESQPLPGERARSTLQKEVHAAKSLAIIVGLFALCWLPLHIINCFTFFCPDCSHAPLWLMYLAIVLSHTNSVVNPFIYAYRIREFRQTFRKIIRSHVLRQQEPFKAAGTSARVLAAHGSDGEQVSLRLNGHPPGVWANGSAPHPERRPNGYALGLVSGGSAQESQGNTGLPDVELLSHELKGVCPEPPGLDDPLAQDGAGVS

Test [16] deals with human Adrenergic, Alpha 2A Receptor (Adra2A), ADRA2A (gene 150) (UniProt P08913). The experiment in a line: NVS_GPCR_hAdra2A: NovaScreen (NVS) G Protein-Coupled Receptor Assay for human Adrenergic, Alpha 2A Receptor (Adra2A) (AID 2283257). An outline of the steps: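 Displacement of a specific radioligand from HT29 membrane protein was counted by filter scintillation after 1 h. Compounds were screened in duplicate at 25 uM, and actives were retested in concentration series. Fitting was positive-direction against DMSO.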

A short description of test [17]: NVS_GPCR_bNPY_NonSelective: NovaScreen (NVS) G Protein-Coupled Receptor Assay for bovine Neuropeptide Y (NPY) Receptor, Non-selective Binding (AID 2283245). The gist of the method:
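Displacement of radioligand from bovine hippocampal membrane receptors, read by filtration and scintillation counting after 1 hour. Concentration-response to a top of 50 uM followed a 25 uM duplicate primary screen. Loss of signal versus DMSO.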

Experimental findings from PubChem BioAssay (EPA / NIEHS) are described below.

Results filed as inconclusive are left out. The source made the active and inactive calls. How the source made its calls: active means hit-call score of the fitted dose curve at least 0.9, where 1 is the maximum; inconclusive means response in the unintended direction; inactive means score below 0.9.

sheep Cyclooxygenase-1 (Cox1), PTGS1 (gene 443551), sequence (P05979 whole entry, looked up): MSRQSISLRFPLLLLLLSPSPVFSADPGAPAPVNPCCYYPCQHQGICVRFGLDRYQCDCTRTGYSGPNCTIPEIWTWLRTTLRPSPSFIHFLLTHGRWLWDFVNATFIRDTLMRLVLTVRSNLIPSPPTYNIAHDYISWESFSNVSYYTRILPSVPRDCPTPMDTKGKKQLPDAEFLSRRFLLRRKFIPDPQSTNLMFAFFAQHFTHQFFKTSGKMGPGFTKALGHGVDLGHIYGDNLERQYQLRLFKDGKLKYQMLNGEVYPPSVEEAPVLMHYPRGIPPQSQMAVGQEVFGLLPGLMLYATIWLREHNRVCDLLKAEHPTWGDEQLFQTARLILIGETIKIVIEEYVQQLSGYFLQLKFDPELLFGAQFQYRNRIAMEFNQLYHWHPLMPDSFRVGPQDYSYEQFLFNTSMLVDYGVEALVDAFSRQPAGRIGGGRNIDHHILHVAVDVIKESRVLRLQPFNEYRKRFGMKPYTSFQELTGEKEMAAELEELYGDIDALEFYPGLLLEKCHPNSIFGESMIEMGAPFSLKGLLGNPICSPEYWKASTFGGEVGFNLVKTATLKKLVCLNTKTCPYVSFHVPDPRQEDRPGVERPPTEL
human Adenosine A1 Receptor (AdoRA1), ADORA1 (gene 134), sequence (P30542 whole entry, looked up): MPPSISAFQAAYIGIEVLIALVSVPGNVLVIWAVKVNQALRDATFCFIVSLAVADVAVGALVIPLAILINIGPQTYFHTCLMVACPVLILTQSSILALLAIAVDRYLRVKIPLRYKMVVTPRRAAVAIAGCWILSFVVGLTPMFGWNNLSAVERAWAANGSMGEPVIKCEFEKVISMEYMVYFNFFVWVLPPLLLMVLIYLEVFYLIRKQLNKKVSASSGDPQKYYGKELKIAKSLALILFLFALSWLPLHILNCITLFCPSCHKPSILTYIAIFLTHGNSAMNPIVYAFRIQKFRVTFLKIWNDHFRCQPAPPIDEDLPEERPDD
rat Constitutive Nitric Oxide Synthase (CNOS), Nos1 (gene 24598), sequence (P29476 whole entry, looked up): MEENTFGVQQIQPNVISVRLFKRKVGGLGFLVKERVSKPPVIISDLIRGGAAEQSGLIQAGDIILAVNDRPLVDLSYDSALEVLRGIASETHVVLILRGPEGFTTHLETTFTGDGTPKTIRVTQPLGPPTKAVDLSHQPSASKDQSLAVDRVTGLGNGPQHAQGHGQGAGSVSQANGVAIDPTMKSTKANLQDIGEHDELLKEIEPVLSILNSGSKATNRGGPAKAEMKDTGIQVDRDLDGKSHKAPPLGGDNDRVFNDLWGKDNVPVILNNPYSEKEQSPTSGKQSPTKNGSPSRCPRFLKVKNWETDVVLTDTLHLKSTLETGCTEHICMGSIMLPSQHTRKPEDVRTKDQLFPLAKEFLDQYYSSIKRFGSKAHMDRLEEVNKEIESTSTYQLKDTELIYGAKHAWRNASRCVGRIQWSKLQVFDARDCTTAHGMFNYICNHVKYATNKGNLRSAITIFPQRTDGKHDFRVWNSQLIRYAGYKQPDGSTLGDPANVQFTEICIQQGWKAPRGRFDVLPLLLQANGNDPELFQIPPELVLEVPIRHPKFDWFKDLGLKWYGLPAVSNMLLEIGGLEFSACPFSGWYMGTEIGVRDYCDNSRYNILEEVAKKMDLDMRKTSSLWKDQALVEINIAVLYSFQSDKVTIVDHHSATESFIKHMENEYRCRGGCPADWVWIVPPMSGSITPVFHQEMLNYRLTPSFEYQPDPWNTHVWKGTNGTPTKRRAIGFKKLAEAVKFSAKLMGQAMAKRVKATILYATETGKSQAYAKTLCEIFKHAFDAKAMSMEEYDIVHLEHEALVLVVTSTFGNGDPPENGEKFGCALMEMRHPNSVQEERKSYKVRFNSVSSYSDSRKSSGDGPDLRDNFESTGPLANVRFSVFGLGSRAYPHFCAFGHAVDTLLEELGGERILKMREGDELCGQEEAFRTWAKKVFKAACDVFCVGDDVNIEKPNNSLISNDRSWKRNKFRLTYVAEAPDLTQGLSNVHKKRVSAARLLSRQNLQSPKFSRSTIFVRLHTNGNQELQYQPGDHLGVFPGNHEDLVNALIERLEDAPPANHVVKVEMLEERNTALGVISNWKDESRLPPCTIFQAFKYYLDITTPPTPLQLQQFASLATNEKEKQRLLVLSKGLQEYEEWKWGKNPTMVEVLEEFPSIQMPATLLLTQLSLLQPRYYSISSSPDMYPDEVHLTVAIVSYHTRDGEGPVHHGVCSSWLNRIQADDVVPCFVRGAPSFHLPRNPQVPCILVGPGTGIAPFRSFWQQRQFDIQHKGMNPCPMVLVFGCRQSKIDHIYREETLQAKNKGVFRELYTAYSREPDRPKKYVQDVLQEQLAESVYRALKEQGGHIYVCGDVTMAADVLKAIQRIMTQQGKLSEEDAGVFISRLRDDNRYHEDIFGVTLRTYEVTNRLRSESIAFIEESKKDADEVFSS
sheep Cyclooxygenase-2 (Cox2), PTGS2 (gene 443460), sequence (P79208 whole entry, looked up): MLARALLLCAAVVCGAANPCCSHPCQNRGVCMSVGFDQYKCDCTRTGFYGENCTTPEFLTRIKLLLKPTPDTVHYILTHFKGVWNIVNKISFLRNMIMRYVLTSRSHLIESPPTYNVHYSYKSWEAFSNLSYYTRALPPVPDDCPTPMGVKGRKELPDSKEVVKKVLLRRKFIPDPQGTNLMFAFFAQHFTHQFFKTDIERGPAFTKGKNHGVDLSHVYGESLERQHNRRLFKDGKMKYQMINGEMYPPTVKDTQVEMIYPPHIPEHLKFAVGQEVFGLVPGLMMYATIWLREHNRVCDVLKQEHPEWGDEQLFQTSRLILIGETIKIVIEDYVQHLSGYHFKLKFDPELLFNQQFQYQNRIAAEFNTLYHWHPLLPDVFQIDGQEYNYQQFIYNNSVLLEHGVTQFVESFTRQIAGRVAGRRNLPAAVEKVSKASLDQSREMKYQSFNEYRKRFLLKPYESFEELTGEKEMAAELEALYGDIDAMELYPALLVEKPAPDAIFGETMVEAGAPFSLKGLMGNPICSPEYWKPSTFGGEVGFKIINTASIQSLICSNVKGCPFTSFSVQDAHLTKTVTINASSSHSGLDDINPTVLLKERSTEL
Adenosine receptor A1 (Bos taurus), sequence (P28190 whole entry, looked up): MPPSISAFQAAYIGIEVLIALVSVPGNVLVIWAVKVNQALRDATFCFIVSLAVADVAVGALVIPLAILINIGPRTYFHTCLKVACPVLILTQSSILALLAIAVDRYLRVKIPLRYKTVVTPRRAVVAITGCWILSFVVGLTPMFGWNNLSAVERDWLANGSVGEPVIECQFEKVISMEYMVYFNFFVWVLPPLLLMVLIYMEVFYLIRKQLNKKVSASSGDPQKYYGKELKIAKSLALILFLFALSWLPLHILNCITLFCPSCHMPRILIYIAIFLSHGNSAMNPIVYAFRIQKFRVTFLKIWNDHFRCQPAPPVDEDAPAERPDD
guinea pig Leukotriene D4 Receptor (LTD4), CYSLTR1 (gene 100135514), sequence (Q2NNR5 whole entry, looked up): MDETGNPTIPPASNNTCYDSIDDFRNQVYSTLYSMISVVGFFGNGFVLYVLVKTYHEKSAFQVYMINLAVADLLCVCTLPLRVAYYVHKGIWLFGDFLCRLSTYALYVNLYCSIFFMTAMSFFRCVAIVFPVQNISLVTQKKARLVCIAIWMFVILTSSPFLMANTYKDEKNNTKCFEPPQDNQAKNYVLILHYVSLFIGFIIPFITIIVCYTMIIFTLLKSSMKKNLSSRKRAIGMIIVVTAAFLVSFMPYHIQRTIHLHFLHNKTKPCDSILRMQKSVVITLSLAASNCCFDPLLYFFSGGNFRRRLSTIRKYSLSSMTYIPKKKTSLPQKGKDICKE

Take `COc1ccc(C)cc1N`: the AC50 in test [1] is 7.8 µM (active); in test [2], 10.7 µM (active).
With `Nc1ccc2c(c1)C(=O)c1ccccc1C2=O`, the compound was called inactive in test [1] and in test [4]. Also, the half-maximal activity concentration (AC50) in test [3] is 25 µM (active); in test [5] it was 6.52 µM (active).
For the compound `Cc1ccc(Cl)cc1`, the result in [2] was inactive.
For `COc1cc(C=O)ccc1O`, in [1], the result was inactive.
On to `C=CCOC(=O)c1ccccc1C(=O)OCC=C`, for which, in test [6], the half-maximal activity concentration (AC50) was 5.13 µM (active). Further, in [5], the result was inactive.
Regarding `CC(=O)Oc1ccccc1C(=O)O`, the outcome in test [6] and in [2] was inactive.
As for `CCCCC(CC)COC(=O)CC(C(=O)OCC(CC)CCCC)S(=O)(=O)O` (stereo unspecified), the result in [1], in test [10] and in test [16] was inactive. In addition, the AC50 is 6.53 µM (active) in test [2]; 19.1 µM (active) in test [7]; 6.15 µM (active) in test [8]; 16.1 µM (active) in [9]; 25 µM (active) in test [11]; 7.45 µM (active) in test [12]. The AC50 in [13] was 36.6 µM (active); in test [5], 20.7 µM (active); in test [14], 6.08 µM (active); in [15] it was 25 µM (active).
`Cc1cc(=O)[nH]c(=S)[nH]1`: in [1], the AC50 was 6.64 µM (active).
As for `Oc1ccc2ccccc2c1N=Nc1ccccc1`, the concentration at half-maximal activity (AC50) in [3] was 25 µM (active).
For the compound `CCCCCCCCCCCC(=O)OC`, the call in test [17] was inactive.
In the case of `COc1ccc(S(=O)(=O)N2C(=O)[C@@](c3ccccc3OC)(N3C[C@H](O)C[C@H]3C(=O)N(C)C)c3cc(Cl)ccc32)c(OC)c1`, the outcome in test [17] was inactive. Moreover, in test [11], the AC50 was 13.8 µM (active).
With `Cc1oc(-c2ccccc2)nc1CCOc1cccc2c1ccn2CCC(=O)O`, the AC50 in [8] is 4.96 µM (active).
For `Cc1ccc(C(C)C)c(O)c1`, in [4], the compound was classed as inactive.
As for `CCOC(=O)CCC(=O)OCC`, the call in test [11], in test [5], in test [14] and in test [15] was inactive.
